Test results as given in PubChem BioAssay (NCI).
About 83,000 compounds went through this panel and 20% of them were active in at least one assay; those are over-represented in the sample as a whole.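 Percent growth is the endpoint: 0 to 100 indicates growth inhibition (40 means 60% inhibition), 0 means no net growth, and negative values indicate cell death.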 Active and inactive are the calls of the source. Rule for the calls: active = growth percent below 10; inactive = the rest.

Columns and labels:
Test in all cases: NCI-60 one-dose screen, 48 h (100 = growth as untreated, 0 = no growth, -100 = all killed)
Conditions in all cases: 10 µM unless noted
DU-145 prostate = tested on: DU-145 prostate
K-562 leukemia = tested on: K-562 leukemia
MALME-3M melanoma = tested on: MALME-3M melanoma
MDA-MB-231 breast = tested on: MDA-MB-231 breast
RXF 393 renal = tested on: RXF 393 renal
SF-268 CNS = tested on: SF-268 CNS
SF-295 CNS = tested on: SF-295 CNS
SF-539 CNS = tested on: SF-539 CNS
UACC-257 melanoma = tested on: UACC-257 melanoma
M14 melanoma = tested on: M14 melanoma

Measured: growth

N#Cc1c(-c2ccc(Cl)cc2)nc(NN=Cc2ccc[nH]2)nc1N1CCOCC1
inactive: DU-145 prostate 84.2% | K-562 leukemia 44.2% | MALME-3M melanoma 88.9% | MDA-MB-231 breast 79.7% | RXF 393 renal 63.1% | SF-268 CNS 46.2% | SF-295 CNS 58.4% | SF-539 CNS 33.4% | UACC-257 melanoma 101% | M14 melanoma 105%

Cc1cccc(NC(=O)N/C(N)=N/c2nc3ccccc3s2)c1
inactive: DU-145 prostate 34.6% | K-562 leukemia 18.1% | MALME-3M melanoma 50.7% | MDA-MB-231 breast 58.8% | RXF 393 renal 26.3% | SF-268 CNS 54.2% | SF-295 CNS 49.1% | UACC-257 melanoma 55% | M14 melanoma 16.5%
active: SF-539 CNS -3.23%

O=C(NCCN1CCOCC1)OCc1ccc2c(Cl)cc(Cl)c(O)c2n1
inactive: DU-145 prostate 57.7% | K-562 leukemia 31.7% | MALME-3M melanoma 73.4% | MDA-MB-231 breast 93.8% | RXF 393 renal 77.3% | SF-268 CNS 57.3% | SF-295 CNS 49.2% | SF-539 CNS 77.9% | UACC-257 melanoma 89.1% | M14 melanoma 54.6%

CNCCCNc1nc2ccccc2c2c(=O)c3cc(Cl)ccc3sc12
inactive: MALME-3M melanoma 17.6% | RXF 393 renal 61.1% | SF-268 CNS 53.8% | SF-295 CNS 62.6% | SF-539 CNS 70.8% | UACC-257 melanoma 92.8%
active: DU-145 prostate -8.94% | K-562 leukemia -70.1% | MDA-MB-231 breast -58.8% | M14 melanoma -57.2%

Cc1[nH]c(C(=O)Nc2ccccc2OC2CCN(CCN3CCOCC3)CC2)c(Cl)c1Cl
inactive: DU-145 prostate 105% | K-562 leukemia 57.5% | MALME-3M melanoma 106% | MDA-MB-231 breast 75.9% | RXF 393 renal 83.6% | SF-268 CNS 81.5% | SF-295 CNS 97.7% | SF-539 CNS 89.6% | UACC-257 melanoma 115% | M14 melanoma 106%

O=CN1N=C(c2cccc(Nc3ccnc4cc(Cl)ccc34)c2)CC1c1ccc(Cl)cc1 (stereo not given)
inactive: DU-145 prostate 23.8% | K-562 leukemia 15.8% | MALME-3M melanoma 44.4% | MDA-MB-231 breast 30.2% | SF-268 CNS 37.1% | SF-295 CNS 11.7% | SF-539 CNS 19.2% | UACC-257 melanoma 52.8% | M14 melanoma 21.7%
active: RXF 393 renal -4.85%

COc1ccc(Nc2ncc(I)c(NCCCNC(=O)C3CCC3)n2)cc1
active: MDA-MB-231 breast -45.4% | RXF 393 renal -84.1% | SF-539 CNS -34.5%
inactive: DU-145 prostate 16.3% | K-562 leukemia 25.7% | MALME-3M melanoma 41% | SF-268 CNS 14.7% | SF-295 CNS 20.8% | UACC-257 melanoma 75.3% | M14 melanoma 43%

Ic1ccc(Nc2nc3nonc3nc2Nc2ccc(I)cc2)cc1
inactive: DU-145 prostate 22.7% | SF-268 CNS 20.8% | SF-539 CNS 17%
active: K-562 leukemia 4.38% | MALME-3M melanoma -17.9% | MDA-MB-231 breast -5.93% | RXF 393 renal -0.305% | SF-295 CNS -47.6% | UACC-257 melanoma -29.7% | M14 melanoma 2.71%

COc1ccc(C/C(C)=C(\c2ccc(Cl)cc2)c2ccc(OCCCN(C)C)cc2)cc1
inactive: DU-145 prostate 102% | MALME-3M melanoma 80% | MDA-MB-231 breast 83.3% | RXF 393 renal 72.4% | SF-268 CNS 88.6% | SF-295 CNS 105% | SF-539 CNS 84.7% | UACC-257 melanoma 91.5% | M14 melanoma 48.7%
active: K-562 leukemia -7.99%

COc1ccc(C2C3=C(COC3=O)N(CCO)c3cc4c(cc32)OCO4)cc1OC (stereo not given)
inactive: DU-145 prostate 100% | K-562 leukemia 52% | MALME-3M melanoma 104% | MDA-MB-231 breast 101% | RXF 393 renal 81.4% | SF-268 CNS 91% | SF-295 CNS 62.6% | SF-539 CNS 91.9% | UACC-257 melanoma 90.6% | M14 melanoma 68.6%

Cc1ccc(O)c(NC(=O)c2cccc(Nc3ccnc(C(F)(F)F)c3)c2)c1
inactive: DU-145 prostate 80.9% | K-562 leukemia 40.9% | MALME-3M melanoma 70.1% | MDA-MB-231 breast 58.9% | RXF 393 renal 91.2% | SF-268 CNS 76.6% | SF-295 CNS 40.3% | SF-539 CNS 72.6% | UACC-257 melanoma 58.7% | M14 melanoma 68.4%

CC(=O)c1ccc(-n2cc(CN3CCN(c4cc5c(cc4F)c(=O)c(C(=O)O)cn5C4CC4)CC3)nn2)cc1
inactive: DU-145 prostate 104% | K-562 leukemia 101% | MALME-3M melanoma 94.9% | MDA-MB-231 breast 97.1% | RXF 393 renal 72% | SF-268 CNS 85.3% | SF-295 CNS 95.9% | SF-539 CNS 92.6% | UACC-257 melanoma 96.7% | M14 melanoma 90.1%

C=C1C(=O)O[C@H]2[C@H]1CC/C(COC(=O)/C=C\C(=O)NCc1ccc(Cn3c(=O)sn(CCCCl)c3=O)cc1)=C\CC[C@@]1(C)O[C@@H]21
inactive: DU-145 prostate 45.9% | K-562 leukemia 26.7% | MALME-3M melanoma 49.6% | MDA-MB-231 breast 71.9% | RXF 393 renal 86.9% | SF-268 CNS 93.5% | SF-295 CNS 99.4% | SF-539 CNS 79.9% | UACC-257 melanoma 68.9% | M14 melanoma 40.4%

Cc1c(O)cc(-c2cnc(N/N=C/c3ccccc3)s2)c(O)c1C
inactive: DU-145 prostate 105% | K-562 leukemia 89.9% | MALME-3M melanoma 107% | MDA-MB-231 breast 101% | RXF 393 renal 102% | SF-268 CNS 91.6% | SF-295 CNS 103% | SF-539 CNS 100% | UACC-257 melanoma 95.5% | M14 melanoma 95.9%

COc1ccc(/C=C(/C(=O)N2CCNCC2)c2cc(OC)c(OC)c(OC)c2)cc1O
inactive: DU-145 prostate 27% | K-562 leukemia 22% | MALME-3M melanoma 46.6% | MDA-MB-231 breast 58.2% | SF-268 CNS 49.5% | SF-295 CNS 66.3% | UACC-257 melanoma 27% | M14 melanoma 38%
active: RXF 393 renal 7.47% | SF-539 CNS 6.82%

CN(C)CCCC1(c2ccc(F)cc2)OCc2cc(-c3csc4ccccc34)ccc21 (stereo not given)
active: DU-145 prostate -0.822% | K-562 leukemia -31.8% | MALME-3M melanoma -92.1% | RXF 393 renal 4.01% | SF-295 CNS -52% | SF-539 CNS -81.7% | UACC-257 melanoma -48% | M14 melanoma -57%
inactive: MDA-MB-231 breast 10.6% | SF-268 CNS 38.6%

CC(C)NS(=O)(=O)/N=C1\NC(=O)NC1=C(Cl)Cl
inactive: DU-145 prostate 104% | K-562 leukemia 91.3% | MALME-3M melanoma 99.9% | MDA-MB-231 breast 116% | RXF 393 renal 112% | SF-268 CNS 91.3% | SF-295 CNS 103% | SF-539 CNS 96% | UACC-257 melanoma 76.8% | M14 melanoma 97.2%

Nc1ccc(-c2ccncc2)cc1NC(=O)N1CCCC1
inactive: DU-145 prostate 105% | K-562 leukemia 102% | MALME-3M melanoma 69.9% | MDA-MB-231 breast 120% | RXF 393 renal 100% | SF-268 CNS 93.3% | SF-295 CNS 103% | SF-539 CNS 90.1% | UACC-257 melanoma 59.7% | M14 melanoma 94.2%

C=CC(=O)Nc1cccc(Oc2nccc(Nc3nnc(-c4ccc(Br)cc4)s3)n2)c1
inactive: DU-145 prostate 103% | K-562 leukemia 92.6% | MALME-3M melanoma 112% | MDA-MB-231 breast 88.2% | RXF 393 renal 101% | SF-268 CNS 93.6% | SF-295 CNS 96% | SF-539 CNS 99.7% | UACC-257 melanoma 105% | M14 melanoma 116%

CS(=O)(=O)c1ccc(-c2nc3ccccc3n2CC(=O)N/N=C/c2ccccc2)cc1
inactive: DU-145 prostate 111% | K-562 leukemia 92.3% | MALME-3M melanoma 82.4% | MDA-MB-231 breast 97.6% | RXF 393 renal 116% | SF-268 CNS 97.5% | SF-295 CNS 94.2% | SF-539 CNS 97.5% | UACC-257 melanoma 98.8% | M14 melanoma 90.4%

O=C(Nc1ccc(Nc2ccncc2)cc1)c1ccc(Nc2ccnc3ccc([N+](=O)[O-])cc23)cc1
inactive: DU-145 prostate 103% | K-562 leukemia 80.5% | MALME-3M melanoma 114% | MDA-MB-231 breast 80.5% | RXF 393 renal 116% | SF-268 CNS 97.6% | SF-295 CNS 106% | SF-539 CNS 85.5% | UACC-257 melanoma 101% | M14 melanoma 108%

COC(=O)/C=C1/SC(=NCc2ccccc2)N(CCc2c[nH]c3ccccc23)C1=O
inactive: DU-145 prostate 72.5% | K-562 leukemia 48.5% | MALME-3M melanoma 108% | MDA-MB-231 breast 91% | RXF 393 renal 81.9% | SF-268 CNS 90.3% | SF-295 CNS 89.9% | SF-539 CNS 105% | UACC-257 melanoma 81.6% | M14 melanoma 80.5%

O=C(/C=C/c1cn(-c2ccccc2)nc1-c1ccccc1)CCC(=O)NO
inactive: DU-145 prostate 112% | K-562 leukemia 99.6% | MALME-3M melanoma 104% | MDA-MB-231 breast 105% | RXF 393 renal 102% | SF-268 CNS 97% | SF-295 CNS 96.1% | SF-539 CNS 113% | UACC-257 melanoma 92.7% | M14 melanoma 100%

COc1cc2c(c(OC)c1OC)C(=O)CC(c1cccc(C(=O)Nc3ccc(C#N)cc3)c1)O2 (stereo not given)
inactive: DU-145 prostate 88% | K-562 leukemia 42.2% | MALME-3M melanoma 96.9% | MDA-MB-231 breast 73.5% | RXF 393 renal 99.7% | SF-268 CNS 88.9% | SF-295 CNS 77% | SF-539 CNS 93% | UACC-257 melanoma 82.4% | M14 melanoma 72.1%

C=C1SC(=Nc2ccccc2Cl)N(C(=O)c2sc3ccccc3c2Cl)C1(C)C
inactive: DU-145 prostate 94% | K-562 leukemia 20.3% | MALME-3M melanoma 79.6% | MDA-MB-231 breast 50.5% | RXF 393 renal 93.8% | SF-268 CNS 85.2% | SF-295 CNS 27% | SF-539 CNS 54.3% | UACC-257 melanoma 98.4% | M14 melanoma 86.6%

CCCCCCCCCCOC(=O)c1nn(C(C)=O)c2cc(C)c(C)cc12
inactive: DU-145 prostate 106% | K-562 leukemia 95.2% | MALME-3M melanoma 104% | MDA-MB-231 breast 105% | RXF 393 renal 104% | SF-268 CNS 102% | SF-295 CNS 96% | SF-539 CNS 97.6% | UACC-257 melanoma 96.3% | M14 melanoma 90.7%

CCOC(=O)C/C(=N\Nc1cc(=O)[nH]c2ccc(C)cc12)C(=O)OCC
inactive: DU-145 prostate 108% | K-562 leukemia 89.4% | MALME-3M melanoma 98% | MDA-MB-231 breast 96.3% | RXF 393 renal 108% | SF-268 CNS 99.5% | SF-295 CNS 105% | SF-539 CNS 103% | UACC-257 melanoma 105% | M14 melanoma 106%
